Experimental data taken from PubChem BioAssay (NCI).
The panel holds about 83,000 compounds, 20% with a hit somewhere; the sample as a whole holds those more often.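 48-hour exposure, single concentration, 96-well plates; percent growth endpoint where 0 means no net growth. Active: below 10.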 Unmarked numbers belong to inactive results. Activity calls are given as the source filed them.

Tests used:
Experiment in all cases: NCI-60 one-dose screen, 48 h (100 = growth as untreated, 0 = no growth, -100 = all killed)
Conditions in all cases: 10 µM unless noted
SK-MEL-2 melanoma = tested on: SK-MEL-2 melanoma
EKVX NSCLC = tested on: EKVX NSCLC
SN12C renal = tested on: SN12C renal
UO-31 renal = tested on: UO-31 renal
TK-10 renal = tested on: TK-10 renal
ACHN renal = tested on: ACHN renal
A498 renal = tested on: A498 renal
CCRF-CEM leukemia = tested on: CCRF-CEM leukemia
MOLT-4 leukemia = tested on: MOLT-4 leukemia
SR leukemia = tested on: SR leukemia
RPMI-8226 leukemia = tested on: RPMI-8226 leukemia
OVCAR-8 ovarian = tested on: OVCAR-8 ovarian
OVCAR-5 ovarian = tested on: OVCAR-5 ovarian
OVCAR-4 ovarian = tested on: OVCAR-4 ovarian
SK-OV-3 ovarian = tested on: SK-OV-3 ovarian
IGROV1 ovarian = tested on: IGROV1 ovarian
OVCAR-3 ovarian = tested on: OVCAR-3 ovarian
HS 578T breast = tested on: HS 578T breast
NCI/ADR-RES ovarian = tested on: NCI/ADR-RES ovarian
CAKI-1 renal = tested on: CAKI-1 renal

SMILES	growth (SK-MEL-2 melanoma)	growth (EKVX NSCLC)	growth (SN12C renal)	growth (UO-31 renal)	growth (TK-10 renal)	growth (ACHN renal)	growth (A498 renal)	growth (CCRF-CEM leukemia)	growth (MOLT-4 leukemia)	growth (SR leukemia)	growth (RPMI-8226 leukemia)	growth (OVCAR-8 ovarian)	growth (OVCAR-5 ovarian)	growth (OVCAR-4 ovarian)	growth (SK-OV-3 ovarian)	growth (IGROV1 ovarian)	growth (OVCAR-3 ovarian)	growth (HS 578T breast)	growth (NCI/ADR-RES ovarian)	growth (CAKI-1 renal)
O=C1COCCN1c1ccc(Nc2nc(Cl)nc(OCc3cn(Cc4ccccc4)nn3)n2)cc1	85.6%	99.5%	94.2%	73.6%	98.6%	101%	92.2%	60%	62%	8.29% (active)	67.9%	79.6%	105%	83%	88.8%	62.6%	89.4%	85.3%	101%	–
O=C(CCCCC1CCSS1)Nc1ncnc2n[nH]c(-c3ccc(Oc4ccccc4)cc3)c12 (stereo unspecified)	43.6%	80.5%	106%	73.2%	109%	88.3%	123%	13.7%	–	32.9%	85.4%	100%	101%	–	123%	93.5%	116%	117%	89%	97.1%
O=C(Nn1c2c(sc1=Nc1ccccc1)C(=O)c1ccccc1C2=O)c1cc2ccc1CCc1ccc(cc1)CC2	75.2%	70.4%	70.2%	33.6%	108%	42.7%	93.7%	79.8%	83.3%	61.1%	75.2%	62.2%	110%	69.4%	76.3%	48.8%	64.8%	78.9%	70.2%	–
CCOP(=O)(OCC)c1nc(-c2ccccc2)oc1NCc1cccnc1	111%	104%	103%	89.7%	101%	103%	102%	108%	101%	102%	101%	106%	101%	112%	106%	100%	110%	109%	105%	–
CC(=O)N1N=C(c2ccc(Nc3nc(Nc4ccc(Cl)cc4)nc(Nc4ccc(Cl)cc4)n3)cc2)CC1c1ccco1 (stereo unspecified)	77.7%	97%	90.3%	85.6%	110%	98.8%	107%	92.4%	66%	64.9%	34.5%	83.2%	105%	97.3%	124%	89.4%	104%	114%	93.5%	–
COC1C[C@H](O[C@@H]2C[C@H](O[C@@H]3C[C@H](O[C@@H]4C(=O)c5c(cc6cc(O[C@H]7C[C@@H](O[C@H]8C[C@@H](O)[C@H](O)C(C)O8)[C@H](O)C(C)O7)c(C)c(O)c6c5O)C[C@H]4C(OC)C(=O)[C@@H](O)[C@@H](C)O)OC(C)[C@H]3O)OC(C)[C@@H]2O)OC(C)[C@@H]1O (stereo partly specified)	-61.7% (active)	7.01% (active)	2.57% (active)	5.02% (active)	1.34% (active)	6.35% (active)	-44.5% (active)	6.53% (active)	5.23% (active)	10.2%	-1.8% (active)	2.54% (active)	14.2%	12.1%	16.6%	9.46% (active)	3.14% (active)	7.26% (active)	82.4%	–
Cc1ccc(-c2nc3nc(-c4ccccc4)nc(N4CCNCC4)c3o2)cc1	-92.7% (active)	-65.5% (active)	-78.3% (active)	-91.8% (active)	-96.5% (active)	-97.2% (active)	-88.7% (active)	-69.3% (active)	-69.2% (active)	-43% (active)	-61.5% (active)	-73.8% (active)	-89.8% (active)	-82% (active)	-99.6% (active)	-76.7% (active)	-89.7% (active)	-51.4% (active)	-58.1% (active)	–
CCOC(=O)c1cc(C(=O)c2cc(OC)c(OC)c(OC)c2)n2ccc(-c3ccncc3)cc12	86.5%	101%	97.8%	70.3%	100%	99.8%	85.6%	90%	115%	69.4%	56.9%	90.5%	113%	96.3%	87%	111%	109%	86.8%	99.2%	–
CN1C(=O)N(C)C2Nn3c(s/c(=C\c4ccc(C(F)(F)F)cc4)c3=O)=NC21 (stereo unspecified)	115%	100%	100%	82.3%	106%	105%	109%	101%	106%	96.9%	106%	108%	103%	102%	111%	101%	106%	105%	99.8%	–
COC(=O)c1c2c(c(C)[n+]([O-])c1C)C(=O)C=C(NCc1ccc(Br)cc1)C2=O	-54% (active)	-85.3% (active)	-77.7% (active)	-85.8% (active)	2.5% (active)	-73.2% (active)	-86.4% (active)	-12.6% (active)	-21.7% (active)	1.3% (active)	-28.3% (active)	1.05% (active)	-82.8% (active)	-92.8% (active)	-10.7% (active)	-53.4% (active)	-73.4% (active)	-7.62% (active)	-8.51% (active)	–
COC(=O)c1cc(-c2ccc(OC)cc2)[nH]c1N/N=C/c1c(Cl)cccc1Cl	52.9%	20.1%	26%	27.9%	47.8%	39.3%	-2.53% (active)	12.2%	–	–	10.9%	14.5%	44.3%	40.6%	18.8%	29%	-72.4% (active)	0.353% (active)	20%	-5.7% (active)
Fc1ccc2[nH]cc(-c3nonc3-c3c[nH]c4ccc(Br)cc34)c2c1	27%	19.3%	47.3%	17.3%	41.5%	23.3%	24.9%	26%	16.7%	15.2%	29.9%	27%	36.8%	36%	44.3%	41.6%	34.3%	39.5%	23%	–
OCCOCCN(Cc1ccccn1)Cc1cc(I)cc(I)c1O	87.1%	87.7%	89.8%	42.9%	58.9%	41.2%	89.9%	81.9%	86.2%	87.8%	96.9%	85.7%	92.5%	93.9%	107%	77.9%	90.2%	109%	6.52% (active)	–
O=C1CNC(c2ccccc2)C(c2ccccc2)N1 (stereo unspecified)	94.7%	102%	99.8%	109%	103%	98.5%	74.7%	69.9%	104%	106%	75.2%	98%	86.5%	89%	107%	93%	107%	86.1%	81%	–
O=C(CSc1nc2sc3c(c2c(=O)n1-c1ccccc1)CCCCC3)N/N=C/c1ccc(F)cc1	91.9%	80%	16.3%	88.2%	69.1%	26.8%	89.7%	46%	67.1%	11.3%	66%	-17.9% (active)	41.8%	-47.4% (active)	73.4%	62.1%	-33.8% (active)	-13.9% (active)	22.9%	–
O=C(O)CNC1=C(Cl)C(=O)c2ccccc2C1=O	100%	98.6%	92.7%	58.9%	110%	91.2%	102%	91.4%	–	107%	87.4%	87.9%	–	97%	114%	103%	97.5%	124%	98.3%	76.7%
